Screening data as filed in PubChem BioAssay.
Sampled rows, rich in hits. Any-hit rate of the full collection: about 2%.
A3G deaminase – inhibitors of human APOBEC3G DNA deaminase; Q9HC16; recombinant A3G, ssDNA deamination FAM/TAMRA fluorescence; inhibition, % at 20 µM; actives 0.28% (n = 330,000);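 active = inhibition of at least 40% at 20 µM, with no more than 30% in the related APOBEC3A deaminase screen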;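 also: plate controls were DMSO wells with A3G for no effect and wells lacking A3G enzyme for full effect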
NPR2 activator – GC-B (human) receptor activation; P20594; HEK293-GC-B cells, CNP EC30, cGMP TR-FRET; 0% at EC30 CNP, 100% saturating CNP; activation, % at 10 µM; actives 0.11% (n = 370,000);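 active = activation at 10 µM reaching about 35% in either raw or pattern-adjusted values, limit read from the data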
Target sequence (P20594 whole entry, looked up): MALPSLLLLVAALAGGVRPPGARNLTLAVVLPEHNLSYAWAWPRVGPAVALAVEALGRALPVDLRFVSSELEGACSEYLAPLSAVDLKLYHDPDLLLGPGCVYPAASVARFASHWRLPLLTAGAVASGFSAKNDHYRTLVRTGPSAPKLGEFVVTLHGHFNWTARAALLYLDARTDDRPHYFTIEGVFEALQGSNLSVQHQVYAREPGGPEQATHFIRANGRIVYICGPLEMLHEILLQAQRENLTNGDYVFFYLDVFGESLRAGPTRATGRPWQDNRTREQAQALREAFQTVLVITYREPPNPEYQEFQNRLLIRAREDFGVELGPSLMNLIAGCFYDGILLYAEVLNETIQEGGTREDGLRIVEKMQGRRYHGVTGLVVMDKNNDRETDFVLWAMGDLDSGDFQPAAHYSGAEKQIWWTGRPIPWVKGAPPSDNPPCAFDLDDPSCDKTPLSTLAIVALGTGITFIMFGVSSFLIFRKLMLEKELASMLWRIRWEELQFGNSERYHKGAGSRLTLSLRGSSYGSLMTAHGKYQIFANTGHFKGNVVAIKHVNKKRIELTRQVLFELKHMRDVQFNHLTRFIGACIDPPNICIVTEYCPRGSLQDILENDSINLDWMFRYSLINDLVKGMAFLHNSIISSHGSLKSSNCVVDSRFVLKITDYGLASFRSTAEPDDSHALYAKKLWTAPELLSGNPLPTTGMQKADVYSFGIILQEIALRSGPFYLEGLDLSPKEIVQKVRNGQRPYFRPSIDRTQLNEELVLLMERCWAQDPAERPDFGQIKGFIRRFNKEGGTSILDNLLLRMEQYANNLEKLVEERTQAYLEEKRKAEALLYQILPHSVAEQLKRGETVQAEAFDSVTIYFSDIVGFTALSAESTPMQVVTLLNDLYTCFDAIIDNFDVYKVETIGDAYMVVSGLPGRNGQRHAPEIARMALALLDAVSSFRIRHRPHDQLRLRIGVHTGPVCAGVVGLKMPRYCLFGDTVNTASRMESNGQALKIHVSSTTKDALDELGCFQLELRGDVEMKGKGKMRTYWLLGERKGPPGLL
NPR1 activator – GC-A (human) enzyme activation; P16066; HEK293 GC-A cells, cGMP TR-FRET, EC30 ANP; 0% at EC30 ANP, 100% saturating ANP; activation, % at 10 µM; actives 0.14% (n = 370,000); in the data active = activation above about 40%
PfGluPho inh – PfG6PD (Plasmodium falciparum) enzyme inhibition | PfGluPho enzyme, NADPH resazurin-diaphorase fluorescence | inhibition, % at 20 µM | actives 0.78% (n = 350,000) | AID 504690;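 active = inhibition reaching at least a set limit at 20 µM in the primary screen, cut at about 59% in these data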;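 also: 0% = DMSO wells with substrate and 100% = DMSO wells lacking glucose-6-phosphate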
APOBEC3A inh – inhibitors of human APOBEC3A DNA deaminase; recombinant A3A, FAM/TAMRA ssDNA deamination fluorescence; actives 0.41% (n = 330,000); inhibition, % at 20 µM; AID 493011;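 active = at least 40% inhibition at 20 µM here, with at most 30% in a related deaminase screen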;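 also: plate controls were A3A with DMSO for no effect and wells lacking A3A enzyme for full effect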
Neddylation inh – blocks human cullin neddylation | inhibition, % at 25 µM | actives 0.58% (n = 360,000) | TR-FRET cullin neddylation, biochemical | P61081+Q13564 | AID 651699; in the data active = inhibition above about 36%
PfGluPho conf – PfG6PD inhibition, single-dose confirmed | shares compounds with PfGluPho inh | recombinant PfGluPho, NADPH-diaphorase-resazurin fluorescence | inhibition, % at 20 µM | actives 34% (n = 2,400) | AID 504753;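 active = inhibition of at least 50% at 20 µM in any single replicate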;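 also: 0% = DMSO with substrate and 100% = DMSO lacking glucose-6-phosphate substrate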
An asterisk follows results filed as active; . = not tested or not shown.

SMILES	A3G deaminase	NPR2 activator	NPR1 activator	PfGluPho inh	APOBEC3A inh	Neddylation inh	PfGluPho conf
COC(=O)CCCC1=CC2=CC(=O)C(C)(OC(=O)c3cccs3)C(=O)C2=CN1CCCOC(C)C (configuration not stated)	-6	4	3	62*	-2	-16	20
C#CCN1CC(N(C)CCOC(=O)c2ccc(OC)c(OC)c2)CS1(=O)=O (configuration not stated)	.	-3	2	.	.	.	.
O=C(Nc1nc2c(s1)CCCC2)c1ccc(Br)s1	-6	-1	5	68*	-3	-86	26
CCCn1c(NC(=O)c2ccccc2)nc(Cc2ccccc2)c1Cc1ccccc1	.	-4	0	.	.	.	.
COC(=O)C1CN(Cc2cn(Cc3ccc(F)cc3)nn2)CCS(=O)(=O)N1Cc1ccc(OC)cc1 (configuration not stated)	.	-1	-4	.	.	.	.
O=S(=O)(Cc1cccc(F)c1)c1c[nH]c2ccccc12	1	0	-1	86*	3	5	41
COc1ccc(C(c2sc3nc(C)nn3c2O)N2CCc3ccccc3C2)cc1 (configuration not stated)	-4	-4	2	59*	1	0	-21
